Each structure is given as a SMILES string. Records with an inconclusive call do not appear. Calls of active or inactive are those of the source. Cut-off read from the data, not from the text of the source, unless noted: active = inhibition above about 30%; inactive = the rest.

Experiment [1] can be described thus: reducers of endogenous Her2 protein level, primary screen, SKBR3 breast tumor cells, AlphaScreen, ATP viability (AID 461;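 active = Her2 level under about 52% in both replicate screens, with viability over 70% of control, limit read from the data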;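 for Her2 level: lower value means less Her2 protein in the cells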;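 for viability: percent of carrier control wells set as 100% viability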). The note with it: 18-24 h, measured here: SKBR3 viability, ATP luminescence, at 10 µM.
For experiment [2], the target named is Receptor tyrosine-protein kinase erbB-2 (Homo sapiens) (UniProt P04626). The experiment is described as above. The conditions noted are these: 18-24 h, at 10 µM, stronger effect = lower value.
The nature of experiment [3]: SK-BR-3 cell growth inhibitors, pilot screen, 24 h, human (AID 572;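 active = viability at or below 10% of carrier control in both of two separate runs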;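 note: compound exposure lasted between 18 and 24 h rather than exactly 24 h; 100% = carrier-treated control wells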). The conditions noted are these: SK-BR-3 viability, CellTiter-Glo luminescence, at 10 µM, stronger effect = lower value.
Experiment [4] is described as follows: HUVEC growth inhibition – cell-based, human, primary screen (AID 575;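 active = viability at or below 30% in both replicate assays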;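 note: 100% = median of untreated cell wells with 0.1% DMSO on each plate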). The note with it: HUVEC proliferation, CellTiter-Glo luminescence, 72 h; at 10 µM; stronger effect = lower value.
Experiment [5] is described as follows: growth inhibitors of H69AR lung tumor, primary screen, human, duplicate replicates (AID 580;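 active = viability at or under a set limit in both replicates, limit being median viability minus 3 SD, cut at about 48% in these data, passing the limit was not always enough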;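 note: 100% = mean luminescence of untreated wells and 0% = no signal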). The note with it: H69AR lung tumor cells viability, ATP luminescence, 72 h; at 10 µM; stronger effect = lower value.
Experiment [6] in a line: reversal of MRP1-mediated doxorubicin resistance, pilot screen, H69AR cells, doxorubicin co-treatment (AID 601;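 active = viability loss from added drug above about 55%, and viability with drug at most 40%, in both replicates, limit read from the data, passing the limit was not always enough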). The conditions noted are these: CellTiter-Glo, 72 h, at 10 µM; for differential viability (reversal): stronger effect = higher value.
A short description of experiment [7]: 384-well plate pilot, post-Golgi transport modulator project, inhibition of yeast transport mutant growth (AID 636; in the data active = inhibition above about 31%). The conditions noted are these: absorbance 615 nm, about 18 h, stronger effect = higher value.
Experiment [8] can be described thus: growth suppression of yeast trafficking mutant, preliminary HTS, modulators of trafficking downstream of Golgi apparatus project, 1536-format plate, OD 615 nm (AID 637). The note with it: yeast transport mutant growth, absorbance 615 nm, 18 h; stronger effect = higher value.
The nature of experiment [9]: OD615 S. cerevisiae growth inhibition, permissive medium, pilot counter-assay, permissive growth control for S. cerevisiae lifespan shortening project (AID 705;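 active = growth inhibition above 25% in both replicates, a cutoff set 3 SD above the mean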). The conditions noted are these: OD615, 24 h, at 10 µM, stronger effect = higher value.
Experiment [10] is described as follows: Restrictive medium S. cerevisiae growth inhibition, OD615, pilot screen of yeast lifespan reduction project, restrictive growth control (AID 706;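 active = growth inhibition above a set limit, 3 SD over mean compound inhibition, in both replicates, cut at about 43% in these data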;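 note: modified DeaD lifespan yeast strain shifted to restrictive glucose medium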). The conditions noted are these: OD615, 48 h, at 10 µM, stronger effect = higher value.
Experiment [11] can be described thus: viability gain of MRP-1-high H69AR cells under doxorubicin, pilot screen, MRP-1 activator project, CellTiter-Glo, duplicate (AID 807;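 active = viability increase at or above a cutoff of the median across tested compounds plus 3 SD, cut at about 8.5% in these data, passing the limit was not always enough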;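 note: compound pretreatment 18-22 h then 72 h combined with doxorubicin; 0% = doxorubicin alone and 100% = vehicle without doxorubicin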). The note with it: H69AR viability with doxorubicin, CellTiter-Glo luminescence; at 10 µM; stronger effect = higher value.
Experiment [12] is described as follows: growth suppression of beta-catenin knockout HCT116, pilot screen, human colon tumor cells (AID 823;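 active = cell viability at or below a set limit in both duplicate runs, the limit being the all-compound median minus 4 SD, cut at about 23% in these data, passing the limit was not always enough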;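 note: 0% = wells killed by 20 µM Hyamine and 100% = untreated DMSO cell wells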). The note with it: CellTiter-Glo, 60 h, at 10 µM, stronger effect = lower value.
Experiment [13] can be described thus: growth suppression of PTEN-deleted HCT116, pilot screen, cell-based, HCT116 clonal line, CellTiter-Glo (AID 824;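 active = viability at or below 27.92% in each of two runs, the all-compound median minus 4 SD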;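 note: 0% = 20 µM Hyamine control and 100% = vehicle cell control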). The conditions noted are these: 60 h, at 10 µM, stronger effect = lower value.
The nature of experiment [14]: inhibitors of the yeast RAM network, pilot screen, dse1pr::URA3 reporter, 5-FOA selection (AID 869;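 active = inhibition over a set limit, the all-compound mean plus 3 SD, in both replicate runs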;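 note: 0% = DMSO wells with no growth and 100% = 10 µM 1-NA-PP1 with full growth; RAM network block rescues cells from 5-FOA so hits raise OD615 growth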). The conditions noted are these: S. cerevisiae dse1pr::URA3 5-FOA growth, OD615, 2 d; at 10 µM; stronger effect = higher value; strain carries analog-sensitive mutant Cbk1 kinase.
A short description of experiment [15]: RAM signaling pathway blockade in yeast – S. cerevisiae, Pdr1DBD-CYC8 efflux-inhibited sensitized strain, primary screen (AID 1298;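 active = RAM network inhibition above 8.4% in each of two replicates, 3 SD over the compound average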;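 note: 0% = DMSO untreated cells without growth and 100% = 10 µM 1-NA-PP1 full growth; higher means more yeast growth rescued from 5-FOA killing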). The conditions noted are these: S. cerevisiae cbk1-as DSE1-URA3 strain, 5-FOA growth OD615, 2 d; at 50 µM; stronger effect = higher value.
Setting [16] is: H69AR cells + 2 uM doxorubicin, measured here: viability with 2 uM doxorubicin, stronger effect = lower value.
The mark [17] stands for this setting: H69AR cells, compound alone cytotoxicity.

Receptor tyrosine-protein kinase erbB-2 (Homo sapiens), sequence (P04626 whole entry, looked up): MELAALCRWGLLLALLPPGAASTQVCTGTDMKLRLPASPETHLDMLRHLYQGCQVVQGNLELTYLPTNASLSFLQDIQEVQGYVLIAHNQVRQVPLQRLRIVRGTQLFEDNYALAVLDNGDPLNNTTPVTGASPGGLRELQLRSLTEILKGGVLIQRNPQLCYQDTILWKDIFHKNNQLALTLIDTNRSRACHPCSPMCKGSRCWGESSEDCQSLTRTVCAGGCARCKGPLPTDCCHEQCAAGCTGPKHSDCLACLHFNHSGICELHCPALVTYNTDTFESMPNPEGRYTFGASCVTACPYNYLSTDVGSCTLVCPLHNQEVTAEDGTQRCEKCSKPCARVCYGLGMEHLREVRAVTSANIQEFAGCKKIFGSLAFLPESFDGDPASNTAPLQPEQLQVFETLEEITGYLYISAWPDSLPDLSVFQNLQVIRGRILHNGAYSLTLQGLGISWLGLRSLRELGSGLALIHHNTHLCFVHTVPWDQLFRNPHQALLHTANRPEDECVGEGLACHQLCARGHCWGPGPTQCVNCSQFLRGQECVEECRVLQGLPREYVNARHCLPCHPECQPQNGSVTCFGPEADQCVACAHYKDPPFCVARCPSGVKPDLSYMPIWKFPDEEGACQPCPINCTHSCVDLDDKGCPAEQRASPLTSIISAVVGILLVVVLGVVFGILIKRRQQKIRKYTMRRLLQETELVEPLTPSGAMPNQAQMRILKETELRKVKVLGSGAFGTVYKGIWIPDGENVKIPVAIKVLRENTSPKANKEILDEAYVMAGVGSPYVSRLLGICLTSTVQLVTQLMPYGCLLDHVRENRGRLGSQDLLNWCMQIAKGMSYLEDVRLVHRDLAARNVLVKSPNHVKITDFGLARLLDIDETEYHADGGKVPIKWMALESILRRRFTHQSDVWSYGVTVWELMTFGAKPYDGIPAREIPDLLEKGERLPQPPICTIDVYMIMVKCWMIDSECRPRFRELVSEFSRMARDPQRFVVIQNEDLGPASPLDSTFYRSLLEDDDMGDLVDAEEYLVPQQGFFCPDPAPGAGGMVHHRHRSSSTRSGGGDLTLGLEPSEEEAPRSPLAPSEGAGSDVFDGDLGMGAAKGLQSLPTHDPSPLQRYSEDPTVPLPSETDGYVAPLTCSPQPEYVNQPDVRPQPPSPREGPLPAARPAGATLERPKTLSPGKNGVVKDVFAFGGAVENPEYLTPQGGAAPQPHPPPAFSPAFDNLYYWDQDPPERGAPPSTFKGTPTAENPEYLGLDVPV

Consider `CCOC(=O)c1[nH]c(C)c(C(=O)Nc2ccc(Cl)cc2)c1C`, for which the viability was 88.5% in experiment [1]; 88.5% (inactive) in [3]; 73.3% (inactive) in experiment [4]; 85.9% (inactive) in experiment [5]; 93% in experiment [6] (setting [16]); 85.9% in experiment [6] (setting [17]). Also, the viability in experiment [12] is 96.7% (inactive); in [13] it was 95.2% (inactive). In addition, the Her2 level in experiment [2] was 109% (inactive). In addition, in [6] (H69AR cells + 2 uM doxorubicin), the differential viability (reversal) is -7.14% (inactive). The inhibition was 1.92% (inactive) in experiment [7], 0.17% (inactive) in experiment [8] and 1.79% (inactive) in experiment [14]. The growth inhibition in [9] was -1.96% (inactive); in experiment [10], 2.55% (inactive). Besides, the viability increase in experiment [11] is 2.64% (inactive). Moreover, in experiment [15], the RAM network inhibition was 3.1% (inactive).
For the molecule `CC(=O)NC(CCS(C)(=O)=O)C(=O)Nc1cccc(C)c1` (stereo not given), the viability was 88.5% in experiment [1]; 88.5% (inactive) in experiment [3]; 89.3% (inactive) in experiment [4]; 94.1% (inactive) in experiment [5]; 92.7% in [6] (setting [16]); 94.1% in experiment [6] (setting [17]). Also, the viability in [12] was 103% (inactive); in experiment [13], 100% (inactive). Further, the Her2 level in [2] was 121% (inactive). In [6] (H69AR cells + 2 uM doxorubicin), the differential viability (reversal) is 1.42% (inactive). In addition, the inhibition was 1.87% (inactive) in experiment [7], 1.83% (inactive) in experiment [8] and 1.04% (inactive) in experiment [14]. In addition, the values for the growth inhibition in [9] and in [10] were -12.4% (inactive) and -11.9% (inactive), respectively. Besides, in [11], the viability increase is 0.75% (inactive). Moreover, the RAM network inhibition in experiment [15] was 2.51% (inactive).
For the molecule `C=CCOc1ccc(/C(CC)=N/O)c(OC)c1`, the viability in experiment [1] was 93.5%; in experiment [3], 93.5% (inactive); in [4] it was 70.4% (inactive); in [5] it was 101% (inactive); in experiment [6] (setting [16]), 90.9%; in experiment [6] (setting [17]), 101%. Further, the figures for the viability in experiment [12] and in experiment [13] were 96.7% (inactive) and 105% (inactive), respectively. The Her2 level in experiment [2] is 104% (inactive). Besides, the differential viability (reversal) in [6] (H69AR cells + 2 uM doxorubicin) was 10.5% (inactive). The inhibition was -1.82% (inactive) in experiment [7], 0.5% (inactive) in [8] and 0.56% (inactive) in experiment [14]. Moreover, the growth inhibition was -19.1% (inactive) in [9] and -11.4% (inactive) in [10]. Also, in experiment [11], the viability increase is -0.09% (inactive). For the same molecule, in experiment [15], the RAM network inhibition was -0.68% (inactive).
As for `C=C(C)Cn1c(-c2ccccc2)nc2ccccc21`, the viability in experiment [1] was 80%; in experiment [3] it was 80% (inactive); in experiment [4] it was 117% (inactive); in experiment [5], 96.1% (inactive); in experiment [6] (setting [16]), 95.3%; in experiment [6] (setting [17]), 96.1%. Also, the viability was 80.2% (inactive) in experiment [12] and 87.8% (inactive) in experiment [13]. The Her2 level in experiment [2] was 102% (inactive). Further, the differential viability (reversal) in experiment [6] (H69AR cells + 2 uM doxorubicin) was 0.815% (inactive). For the same molecule, the inhibition was -2.8% (inactive) in [7], -1.45% (inactive) in experiment [8] and 1% (inactive) in [14]. Further, the growth inhibition in [9] was -10.1% (inactive); in experiment [10], -9.65% (inactive). Also, in experiment [11], the viability increase is -1.92% (inactive). The RAM network inhibition in experiment [15] was 5.93% (inactive).
For the molecule `Cn1cc(Cl)c(C(=O)NC2CCCC2)n1`, the viability is 83.5% in experiment [1]; 83.5% (inactive) in experiment [3]; 108% (inactive) in [4]; 105% (inactive) in [5]; 91.3% in experiment [6] (setting [16]); 105% in experiment [6] (setting [17]). Moreover, the viability is 104% (inactive) in experiment [12] and 103% (inactive) in experiment [13]. The Her2 level in [2] was 118% (inactive). Besides, in [6] (H69AR cells + 2 uM doxorubicin), the differential viability (reversal) was 14.1% (inactive). In addition, the inhibition in experiment [7] is -5.07% (inactive); in [8] it was 5.5% (inactive); in [14] it was 1.5% (inactive). Moreover, the growth inhibition in experiment [9] is -12.3% (inactive); in experiment [10] it was -8.69% (inactive). Besides, in experiment [11], the viability increase is -0.89% (inactive). In addition, the RAM network inhibition in [15] is 2.86% (inactive).
